Reference: PubChem BioAssay (NCI)
The panel holds about 83,000 compounds, 20% with a hit somewhere; the sample as a whole holds those more often.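 48-hour exposure, single concentration, 96-well plates; percent growth endpoint where 0 means no net growth. Active: below 10.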 Unmarked numbers belong to inactive results. Active and inactive are the calls of the source.

Assays:
Assay in all cases: NCI-60 one-dose screen, 48 h (100 = growth as untreated, 0 = no growth, -100 = all killed)
Details in all cases: 10 µM unless noted
[1] = tested on: DU-145 prostate
[2] = tested on: K-562 leukemia
[3] = tested on: MALME-3M melanoma
[4] = tested on: MDA-MB-231 breast
[5] = tested on: RXF 393 renal
[6] = tested on: SF-268 CNS
[7] = tested on: SF-295 CNS
[8] = tested on: SF-539 CNS
[9] = tested on: UACC-257 melanoma
[10] = tested on: M14 melanoma
[11] = tested on: HCT-15 colon
[12] = tested on: HT29 colon
[13] = tested on: SNB-75 CNS
[14] = tested on: U251 CNS
[15] = tested on: PC-3 prostate
[16] = tested on: SK-MEL-5 melanoma
[17] = tested on: UACC-62 melanoma
[18] = tested on: LOX IMVI melanoma
[19] = tested on: SK-MEL-28 melanoma
[20] = tested on: SNB-19 CNS

| SMILES | growth [1] | growth [2] | growth [3] | growth [4] | growth [5] | growth [6] | growth [7] | growth [8] | growth [9] | growth [10] [%] | growth [11] | growth [12] | growth [13] | growth [14] | growth [15] | growth [16] | growth [17] | growth [18] | growth [19] [%] | growth [20] |
| --- | --- | --- | --- | --- | --- | --- | --- | --- | --- | --- | --- | --- | --- | --- | --- | --- | --- | --- | --- | --- |
| COc1ccc(-c2cc(-c3ccccc3)nc(SCCCCCC(=O)NO)n2)cc1 | 61.2% | 26.4% | 21.5% | 59.2% | 39.2% | 98.9% | 60.4% | 68.1% | 36.5% | 52 | 78.1% | 23% | 44.1% | 56.4% | 70.7% | 33.2% | 26.2% | 59.2% | 49.3 |  |
| C=C(C)[C@@H]1CC[C@]2(C(=O)OC)CC[C@]3(C)[C@H](CC[C@@H]4[C@@](C)(CCc5nn[nH]n5)[C@H](C(=C)C)CC[C@]43C)[C@@H]12 | 0.51% [100 µM] (active) | 14.5% [100 µM] | -52% [100 µM] (active) | -76.9% [100 µM] (active) | -78.3% [100 µM] (active) | -23.1% [100 µM] (active) | -35.2% [100 µM] (active) | -65% [100 µM] (active) | -5.16% [100 µM] (active) |  | 6.32% [100 µM] (active) | -16.1% [100 µM] (active) | -77.8% [100 µM] (active) | -26.5% [100 µM] (active) | 5.02% [100 µM] (active) | -73.7% [100 µM] (active) | -72.8% [100 µM] (active) | -90.9% [100 µM] (active) |  | -5.69% [100 µM] (active) |
| Nc1cccc2c1C(=O)c1cccc(NC(=O)c3ccccc3)c1C2=O | 6.99% (active) | 13.3% | -17% (active) | 38.4% | -10.7% (active) | 51.5% | -30.3% (active) | -2.57% (active) | 56.2% | 14.2 | 28.6% | 2.96% (active) | 6% (active) | 22.9% | 32.5% | 12.3% | 48.4% | 8.96% (active) | 44.6 |  |
| COc1ccc2c(c1)C(C)Cc1c(Cl)ncnc1N2C (configuration not stated) | 35.3% | 9.21% (active) | 41.4% | -45.3% (active) | -8.62% (active) | 10.5% | 15.2% | 28% | 13.6% | 12.1 | 4.94% (active) | -3.53% (active) | 2.7% (active) | 15.5% | 11.4% | -83.6% (active) | 0.755% (active) | -69.2% (active) | 14.8 |  |
| N#CCCc1c[nH]c2ccccc12 | 107% | 85.4% | 98.9% | 97.1% | 107% | 91% | 98.3% | 95.9% | 90.9% | 94.7 | 104% | 91.1% | 76.4% | 91.3% | 78.6% | 92.1% | 98.6% | 90.5% | 106 |  |
| COc1cc(NCc2cn(-c3ccc(C(=O)O)cc3)nc2-c2ccc(C(=O)O)cc2)cc(OC)c1OC | 93.8% | 107% | 80.8% | 76.4% | 105% | 95.6% | 102% | 90.2% | 99.7% | 96.5 | 106% | 106% | 77.8% | 92.2% | 96.9% | 95.2% | 94.4% | 95.9% | 103 |  |
| COc1ncc(-c2ccc3nccc(C#CCCCCC(=O)O)c3c2)cc1NS(=O)(=O)c1ccc(F)cc1F | 40.9% | 78.6% | -21.4% (active) | 41.9% | -20% (active) | 36.5% | 6.94% (active) | -9.14% (active) | -2.67% (active) | 13.9 | 27.7% | 16.1% | -12.5% (active) | 31.6% | 19.8% | 10.3% | -12.6% (active) | 28.2% |  |  |
| COc1ccc(-c2ccc(NNC(=O)c3ccc(F)cc3)nn2)cc1OC | 65.6% | 55% | 98.8% | 36.2% | 19.5% | 58.2% | 84.7% | 65.8% | 102% | 100 | 64.1% | 59.7% | 8.18% (active) | 77.1% | 73.5% | 71.6% | 88.6% | 44.2% | 101 |  |
| CCn1cc(-c2ccnc(NCCNS(=O)(=O)c3ccc(Br)cc3)c2)c(-c2cccc(OC)c2)n1 | 84.7% | 42.1% | 70.9% | 80.8% | 99.8% | 71.5% | 95.4% | 78.3% | 89.8% | 83.3 | 69.2% | 56.5% | 81.7% | 58.8% | 41.7% | 64% | 71% | 94.2% | 100 |  |
| CCN(CC)c1ccc2cc(C(Nc3ccc(C)cc3)c3nnnn3C(C)(C)C)c(=O)oc2c1 (configuration not stated) | 105% | 87.5% | 105% | 84.5% | 87.3% | 92.6% | 102% | 103% | 104% | 103 | 98.3% | 94.8% | 77.6% | 89.2% | 73.7% | 83.4% | 71.7% | 94.8% | 106 |  |
| C#CCC(C(=O)OCC)C(=O)OCC | 101% | 102% | 110% | 101% | 128% | 104% | 103% | 101% | 108% | 105 | 106% | 103% | 90.5% | 104% | 99.8% | 105% | 101% | 99.2% | 109 |  |
| CCOC(=O)C(C(C)=O)c1nc2sc3cc(Cl)c(Cl)cc3n2c(=O)c1C#N (configuration not stated) | 109% | 92% | 95.5% | 87.2% | 179% | 103% | 103% | 86.2% | 118% | 104 | 109% | 107% | 73% | 111% | 83.9% | 74.3% | 85.8% | 98.1% | 125 |  |
| COc1ccc(NCc2cn(-c3ccc(C(=O)O)cc3)nc2-c2ccc(C(=O)O)cc2)cc1C(F)(F)F | 96.3% | 111% | 77.9% | 81.8% | 89.8% | 99.3% | 97.2% | 86.7% | 100% | 96.9 | 105% | 101% | 84% | 93.7% | 102% | 94.8% | 94.3% | 97.4% | 97.3 |  |
| CCOC(=O)CC(c1ccccc1)C(C#N)c1ccccc1 (configuration not stated) | 104% | 108% | 90.9% | 106% | 87.5% | 99.4% | 110% | 109% | 94.2% | 91.8 | 103% | 103% | 82.1% | 97.6% | 89.5% | 98.7% | 97.3% | 103% | 95.5 |  |
| COc1ccc(-c2c(C)nn3c(NCCN4CCOCC4)cc(C)nc23)cc1OC | 106% | 97.8% | 96.8% | 86% | 83.6% | 101% | 82% | 81.9% | 99.9% |  | 95.1% | 94.4% | 93.2% | 82.2% | 89.7% | 97.2% | 97.6% | 87.5% |  | 91.4% |
| Cc1ccc(-c2cn(C/C=C3\C=CN(S(=O)(=O)c4ccccc4)CC3)nn2)cc1 | 118% | 89.5% | 104% | 97.5% | 123% | 99.3% | 99.3% | 100% | 106% | 92.5 | 95.6% | 124% | 82.1% | 108% |  | 97% | 64% | 97.8% | 101 |  |
| O=C(O)c1ccccc1C(F)(F)F | 102% | 102% | 103% | 95.3% | 102% | 96.3% | 95.6% | 93.7% | -1.89% (active) | 93.4 | 104% | 107% | 77.1% | 96.5% | 99.7% | 105% | 95% | 81.2% | 121 |  |
| O=C1Nc2ccccc2/C1=C/C(=O)c1ccc(N2CCCC2)cc1 | 12.3% | 14.3% | 39.3% | 47.2% | 20.6% | 21.9% | 68.8% | 4.58% (active) | 78.1% | 108 | 23.1% | -9.76% (active) | 23.3% | 4.98% (active) | 38.2% | 65.2% | 34.5% | -17% (active) | 76.5 |  |
| COc1ccc2c(c1)C(C)Cc1c(Cl)nc(C)nc1N2C (configuration not stated) | 34% | 11.7% | 80.7% | 19% | -0.792% (active) | 43.2% | 7.77% (active) | 4.64% (active) | 78.1% | 13.5 | 18.4% | -13.3% (active) | 39.3% | 21.9% | 14.8% | 24% | 27% | 43.7% | 80.1 |  |
